For 17 molecules, inhibition results are on record in PubChem BioAssay.

In general, inhibition refers to the share of the control response that was lost under treatment.

Values without a mark were called inactive. How the calls were made is not given here.

For this assay, the target named is Pantothenate synthetase (Mycobacterium tuberculosis (strain ATCC 25618 / H37Rv)) (UniProt P9WIL5). The assay can be described thus: Recombinant Mtb pantothenate synthetase (PanC) inhibitors, coupled enzyme, confirmatory (AID 375).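 Further: 0% = full reaction with vehicle and 100% = no enzyme background.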 As to conditions: coupled enzyme assay; at 10 µM, stronger effect = higher value.
Chain of Pantothenate synthetase (Mycobacterium tuberculosis (strain ATCC 25618 / H37Rv)) (P9WIL5 whole entry, looked up): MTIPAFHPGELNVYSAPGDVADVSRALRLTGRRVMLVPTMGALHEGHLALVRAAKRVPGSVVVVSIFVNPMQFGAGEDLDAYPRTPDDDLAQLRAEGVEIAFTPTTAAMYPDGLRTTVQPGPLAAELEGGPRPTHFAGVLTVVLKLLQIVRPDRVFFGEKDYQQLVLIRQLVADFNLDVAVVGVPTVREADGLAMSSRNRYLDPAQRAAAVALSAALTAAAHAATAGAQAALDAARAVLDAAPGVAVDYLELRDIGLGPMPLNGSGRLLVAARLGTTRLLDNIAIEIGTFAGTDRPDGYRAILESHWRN
As for `O=C(NCCc1c[nH]c2ccccc12)c1ccc(S(=O)(=O)NCc2ccco2)cc1`, the inhibition was 0%.
In the case of `O=C1C(CCS(=O)c2ccccc2)C(=O)N(c2ccccc2)N1c1ccccc1` (configuration not stated), the inhibition is 0%.
As for `O=C(CSc1nnc(CNC(=O)c2cccs2)o1)Nc1cccc(C(F)(F)F)c1`, the inhibition was 0%.
With `Fc1cccc(-c2cc3nc4c(c(N5CCN(c6cnccn6)CC5)n3n2)CCCC4)c1`, the inhibition is 0%.
Regarding `O=C(CNS(=O)(=O)c1ccc(Br)s1)N1CCCC1`, the inhibition was 0%.
As to `CCOC(=O)C1CCN(Cc2ccc(OC)c(C)c2OC)CC1`, the inhibition was 0%.
As for `NC(=O)c1ccsc1NC(=O)COC(=O)Cc1ccsc1`, the figure is 3%; as for `Cc1c(Cl)cccc1NC(=O)CCN1CCCCC1`, 0%; as for `O=C(O)C1CC=CCC1C(=O)Nc1ccc(S(=O)(=O)N2CCCc3ccccc32)cc1` (configuration not stated), 0%.
For `CCCCCC1CC(CC(C)C(=O)Nc2nncs2)C(=O)O1` (configuration not stated), the inhibition was 9%.
As to `CCCN1CCC(NC(=O)Nc2ccc(OC)c(OC)c2)CC1`, the inhibition is 0%.
As to `Cc1cc(NS(=O)(=O)Cc2ccccc2)cc(C)c1OCC(=O)N1CCOCC1`, the inhibition is 4%.
As to `Cc1cc(C)n(Cc2cc(C)c(Cn3nc(C)cc3C)cc2C)n1`, the inhibition is 3%.
As for `c1ccc(CCNc2ccc3nncn3n2)cc1`, the inhibition is 2%.
In the case of `CCN(Cc1nc2ccccc2c(=O)[nH]1)Cc1nc2cc(OC)c(OC)cc2c(=O)[nH]1`, the inhibition is 0%.
As for `C=CCn1c(SC(C)C(=O)NC2(C#N)CCCCC2)nnc1-c1ccc(OC)cc1` (configuration not stated), the figure is 5%; as for `COc1ccc(C(NC(=O)C(C)(C)C)NC(=O)C(C)(C)C)cc1`, 0%.
